Screen size: about 48,000 compounds; about 13,000 (27%) showed an effect of 50% or more. The list shows a part of the results.
Test system: Wolbachia pipientis
Assay: Anti-Wolbachia Cell-Based Screen
Type: functional
Set-up: scale not given: in the data most compounds retested in dose-response had high values
Conditions: 5 µM

Row | SMILES | Percent Effect [%]
1 | O=C(c1cccnc1-n1cncn1)N1CCN(C2CCCC2)CC1 | 9.271
2 | COCCn1c(=O)n(C)c(=O)c2ccc(C3CCC(CN)CC3)nc21.Cl (stereo not given) | 114.4
3 | CCNc1ncc(CN2C[C@H](C3CC3)[C@@H](N)C2)cn1 | -8.073
4 | Cc1c(Cl)cccc1NC(=O)N1CCC2(CC1)NC(=O)CC2C(=O)O (stereo not given) | -2.177
5 | O=C(NCc1cc[nH]n1)NCC(c1ccco1)N1CCCC1 (stereo not given) | -4.044
6 | Cn1nc(COCC2CC2)c2c1CCN(C(=O)c1ccno1)C2 | 2.608
7 | Cc1nc(C)n(CC2CCCN(CCOc3ccc(F)cc3)C2)n1 (stereo not given) | 98.89
8 | CC(NS(C)(=O)=O)C(=O)N(C)Cc1cnn(-c2ccc(F)cc2)c1 (stereo not given) | -5.663
9 | Nc1ncccc1C(=O)NCc1ccc(Br)cc1 | 135.9
10 | CSC(C)(C)CNC(=O)Nc1cccc(-c2nccn2C)c1 | -14.94
11 | CCn1ccnc1CN1CCN(CC(=O)NC(=O)NC2CC2)CC1 | -16.24
12 | CC(C)c1nc(S(=O)(=O)N2CCSc3ccccc32)c[nH]1 | -4.998
13 | Cc1nc(C)c(C(=O)NCCOc2ccc(C(F)(F)F)cn2)o1 | -28.79
14 | COCCOC1CCN(C(C(=O)O)c2c(Cl)cccc2OC)CC1 (stereo not given) | 87.97
15 | CCC1CCCCN1Cc1nc2c(cnn2C)c(=O)[nH]1 (stereo not given) | 107.5
16 | CCNC(=O)NC(=O)CNc1cc(C(=O)OC)cc(C(F)(F)F)c1 | -3.63
17 | CCN(C(=O)c1cccc2c1OCO2)c1ccc(Br)cn1 | -0.9868
18 | OC(CN(Cc1ccccc1)Cc1cccnc1)c1ccco1 (stereo not given) | -6.799
19 | O=C(Nc1cc(C(F)(F)F)c[nH]c1=O)C1CCCO1 (stereo not given) | 93.32
20 | Cc1occc1C(=O)N1CCCC2(CCN(c3ccsc3)C2=O)C1 (stereo not given) | -9.998
21 | CC(CO)(NCc1noc(Cc2ccccc2)n1)C1CCCCC1 (stereo not given) | 91.55
22 | COc1cccc(CNCc2cccnc2)c1 | 125.9
23 | CC(C)(C)OC(=O)N1CCCc2ccc(NCc3cc[nH]c3)cc21 | -2.534
24 | Cc1nnc(NCC2(c3ccccc3)CC2)c(C#N)c1C | 14.48
25 | Cn1cccc1C(=O)N1CCCC2(CCCN2Cc2cccnc2)C1 (stereo not given) | 0.2442

Row | SMILES | Percent Effect [%]
26 | CN(C)C(=O)N1Cc2ncn(C)c2C(COCC2CCOCC2)C1.O=C(O)C(F)(F)F (stereo not given) | -8.2
27 | CCN(C(=O)CN1CCCC1Cc1ccccc1)c1ccccc1 (stereo not given) | 22.38
28 | COCCC(=O)N1CCN(CC2CC2)c2nc(C)ccc2C1.O=C(O)C(F)(F)F | -15.14
29 | CN(Cc1cccc(F)c1)C(=O)c1ccncc1Cl | -2.45
30 | CCn1ncnc1C(C)NC(=O)C1CCN(C(C)C)CC1 (stereo not given) | -6.672
31 | O=C(O)CCNC(=O)Cc1csc(-c2cccc(Cl)c2)n1 | 119
32 | Cc1cccc(N(CCC(N)=O)CC(=O)Nc2cc(Cl)ccc2Cl)c1 | -1.848
33 | O=C(O)C(F)(F)F.O=C1CC[C@]2(CC[C@@H](NCc3ccc4c(c3)OCO4)CC2)N1 | -34.14
34 | Cc1c(NC(C)C(C)C)cccc1C(=O)NCc1nccn1C (stereo not given) | -7.954
35 | CCOc1ccc(C(=O)N2C[C@H]3CC[C@@H]2CN(C(=O)C2CCC2)C3)cc1 | -22.33
36 | CC1CCCN(C(=O)c2nnn(-c3ccc(C(F)(F)F)cc3)n2)C1 (stereo not given) | -23.6
37 | O=C(NC1CC(=O)N(C2Cc3ccccc3C2)C1)c1cc[n+]([O-])cc1 (stereo not given) | 5.46
38 | CCOCCCNC(=O)CN(c1cc(C)cc(C)c1)S(C)(=O)=O | 107.2
39 | CN(C)CC1CSCCCN1C(=O)c1ccsc1 (stereo not given) | 106.6
40 | Cc1ccc(CNC(c2ccc(F)cc2)c2nccn2C)o1 (stereo not given) | 6.945
41 | CC(C)Nc1cc(N2CCCC3(CN(C)C(=O)O3)C2)ncn1 (stereo not given) | -4.728
42 | COc1ccccc1OC1CCN(C(=O)c2cnc(C)s2)CC1 | 3.926
43 | Cc1noc(CS(=O)(=O)C/C=C/c2ccccc2)n1 | -7.047
44 | Cc1ccc(N2CCC3(CC2)CNC(=O)CO3)nn1.O=C(O)C(F)(F)F | 10.91
45 | Cn1ccc2ccnc(CC3CN(C(=O)C4CCC(F)(F)CC4)C3)c21 | -0.631
46 | CCN1CC(C(=O)NCCOc2ccc3c(c2)OCO3)CC1=O (stereo not given) | 101.2
47 | C=C(C)COc1ccccc1C(=O)NCCCc1nnn[nH]1 | 115.9
48 | CCNc1ncc(C(=O)NC2COC3(CCCC3)C2)cn1 (stereo not given) | -5.692
49 | Cc1cc(-c2cccc3c2CCNC3)cnc1-n1cnnc1 | 3.521
50 | CC(C)NC(=O)NC(C)c1ccc(-c2ccncc2)cc1 (stereo not given) | -5.821
